Rows were chosen to be rich in hits. Some 7.5% of all compounds tested hit in one or more screens of this group.
Vaccinia mCherry = vaccinia inhibition (mCherry reporter); hit rate 0.63% among 310,000; Potency, µM (doses to about 36.5 µM), inactives show top-dose activity change, negative = inhibition, hits mostly inhibitors; Vaccinia virus mCherry reporter infection, fluorescence; calls by dose curve; tested in A549 cells; further: potency means the concentration at half of the fitted maximal effect; nearly all actives have a fitted effect of over 35% in size
Vaccinia Venus = inhibitors of vaccinia virus (Venus reporter); Potency, µM (highest dose often 36.5 µM), for inactives: top-dose activity change, negative = inhibition, usual class: inhibitors; Vaccinia virus Venus reporter expression, fluorescence; AID 720580; hit rate 0.46% among 330,000; calls by dose curve; tested in A549 cells; further: potency means the concentration at half of the fitted maximal effect; nearly all actives have a fitted effect of over 30% in size
HCMV antiviral = human cytomegalovirus inhibition; AID 1259415; activity change, negative = inhibition, % at 57.5 µM; HFF cells, HCMV-luciferase reporter, 72 h; hits give low values; hit rate 4.5% among 410,000; in the data active means activity change below about -60%; inconclusive means no clear call, values can overlap the other calls; inactive means above about -39%
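Steps: HFFs plated, 16 h 37C; compounds added; HCMV-luciferase added to MOI 1 PFU/cell; 72 h 37C; OneGlo reagent, 5 min room temperature; luminescence read, normalized to controls.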
FBPA Giardia inh = blocks Giardia fructose-bisphosphate aldolase activity; A8B2U2; AID 2451; hit rate 0.71% among 290,000; purified Giardia FBPA; Potency, µM (series often up to 59.6 µM), inactives show at the top dose activity, negative = inhibition, usual class: inhibitors; further: potency means the concentration at half of the fitted maximal effect; nearly all actives have a fitted effect of over 55% in size
Target sequence (A8B2U2 whole entry, looked up): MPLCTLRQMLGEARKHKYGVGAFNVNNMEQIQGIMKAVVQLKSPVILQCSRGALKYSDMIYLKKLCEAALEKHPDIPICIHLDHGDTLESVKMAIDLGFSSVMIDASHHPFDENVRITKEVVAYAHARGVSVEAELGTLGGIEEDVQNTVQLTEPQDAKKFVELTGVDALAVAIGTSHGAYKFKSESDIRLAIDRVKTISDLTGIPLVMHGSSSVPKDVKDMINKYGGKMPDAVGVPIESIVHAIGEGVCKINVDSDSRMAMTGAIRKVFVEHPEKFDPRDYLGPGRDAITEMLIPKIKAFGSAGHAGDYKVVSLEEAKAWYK
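40 nM FBPA preincubated 10 min at RT with compound (up to 57.5 uM final), then substrate plus GAPDH/TPI/NAD/arsenate coupling and diaphorase/resazurin added. Fluorescence read after 20 min at RT, 525/598 nm.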
HCV inhibitor = HCV inhibition; hit rate 3.4% among 340,000; Potency, µM (doses to about 41.8 µM), without a hit: top-dose activity change, negative = inhibition, usual class: inhibitors; AID 651820; Huh7.5.1 HCVcc-Cre infection, luciferase reporter, 44 h; further: potency means the concentration at half of the fitted maximal effect
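HCVcc-Cre virus at an moi near 0.5 was added right after compound to cells cultured 4 h from seeding (1,000 cells/well). Luciferase activity was determined 44 h later, 15 min after substrate addition at RT.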
FMDV antiviral = foot and mouth disease virus antiviral activity; hit rate 1.2% among 410,000; FMDV antiviral cell-based qHTS; Potency, µM (series often up to 57.9 µM), for the others: top-dose activity change, negative = inhibition, usual class: inhibitors; calls by dose curve; tested in HEK293T cells; further: read-out not given here; potency means the concentration at half of the fitted maximal effect; nearly all actives have a fitted effect of over 45% in size
* = called active by the depositor; i = inactive; ? = inconclusive; / = not tested or not shown. Unless noted, the call rests on the fitted dose curve; in most records, active means well fitted curve in the direction sought with a large enough effect; inconclusive means small, poorly fitted or top-dose-only effect, or another doubt; inactive means no such curve, though single readings can be large; an effect the other way counts as inactive or inconclusive. On the % scale 0 is the no-effect control and ±100 the full control effect.

SMILES	Vaccinia mCherry	Vaccinia Venus	HCMV antiviral	FBPA Giardia inh	HCV inhibitor	FMDV antiviral
COc1ccc(CNC(=O)c2cnc3sc4cc(OC)ccc4n3c2=O)cc1	-5.4%	-5.9%	2.2	/	/	-12.6%
CCc1ccc(NC(=O)C2CCN(S(=O)(=O)c3ccc4c(c3)NC(=O)CO4)CC2)cc1	/	/	-35.5	/	-6.8%	-18.1%
COc1cc(=O)n2c(c1C(=O)NCc1ccco1)CCN(Cc1c(F)cccc1F)CC2	i	-14.8%	/	/	/	-17.2%
O=C(Nc1ncccc1O)c1c(O)c2ccccc2[nH]c1=O	/	/	-76.7*	-20.5%	-0.3%	-0.1%
c1ccc(Oc2cccc(OCCCCN3CCCC3)c2)cc1	/	/	?	-18.7%	10µM*	-21.5%
CCc1cccc(C)c1NC(=O)CCS(=O)(=O)c1ccc2c(c1)oc(=O)n2C	-3.9%	2.4%	0.6	/	/	-11.1%
Cc1c(C(=O)NN)nn(-c2ccc(Cl)cc2)c(=O)c1C#N	i	-4.3%	-36.5	?	14.1µM*	12.6µM*
COc1ccc(-c2csc(N3C(=O)C4C5c6ccccc6C(c6ccccc65)[C@@H]4C3=O)n2)cc1 (stereo not given in full)	-9.4%	2.8%	?	-0.9%	19.2%	-15.9%
COc1cc2c(cc1NC(=O)COc1ccc(Cl)cc1)oc1ccccc12	?	?	-3.1	/	/	-26.9%
CC1CN(C(=O)c2cccc(COc3ccccc3Cl)c2)CC(C)O1 (stereo not given)	-0.9%	-18.9%	88.1	-1.8%	10.8%	-5.3%
CS(=O)(=O)c1cccc(C(=O)Nc2cccc(-c3nc4ccccc4[nH]3)c2)c1	-18.0%	-16.7%	5.3	3.1%	-17.8%	11.2%
N#C/C(=C\c1c[nH]c2ccc(Br)cc12)c1ccccn1	?	-27.7%	/	21.6%	11.2µM*	-16.7%
Cc1ccccc1OCC(=O)Nc1cc(-c2cccc(Br)c2)nn1-c1ccccc1	-15.0%	-11.1%	23.7	/	/	-4.5%
COc1ccc(-c2noc(-c3ccccc3-c3ccccc3)n2)cc1	/	/	-37.1	0.7%	?	-9.8%
COc1ccccc1NC(=O)c1[nH]c(C)c(C(C)=O)c1C	/	-13.2%	73.4	-6.3%	-19.2%	-19.7%
Cc1ccc(S(=O)(=O)N2CCC(C(=O)N3CCC[C@H]3C(=O)NCC(C)C)CC2)cc1	i	-3.6%	-14.9	/	20.3%	0.0%
CCc1ccc(NC(=O)C(C)n2nnc3sc(-c4ccccc4)cc3c2=O)cc1 (stereo not given)	-7.1%	-2.2%	-4.2	/	/	-11.2%
Nc1nc(=S)c2ncn(C3CCCCC3)c2[nH]1	i	-12.2%	-34.9	/	6.3%	3.3%
CCOC(=O)c1c(-n2c(C)cc(C=C3C(=O)NC(=S)NC3=O)c2C)sc2c1CCCC2	/	/	/	?	?	10µM*
CC(=O)Nc1cccc(Oc2cc(C#N)c(C#N)cc2N2CCCCCC2)c1	-26.7%	?	-86.9*	-5.9%	?	?
CO/N=C(\c1nonc1N)N1CCN(c2ccc(Cl)cc2[N+](=O)[O-])CC1	-10.1%	-19.0%	-30.4	-4.9%	?	35.5µM*
CC(C)Cc1ccc(CN2CCCC(NC(=O)c3nn(C)c(=O)c4ccccc34)C2)cc1 (stereo not given)	/	/	-5.2	3.8%	?	-22.4%
Cc1ccc(CNC(=O)c2cc(Sc3ccc(F)cc3F)nc3ccccc23)cc1	-15.3%	-15.3%	-66.2*	/	/	-13.2%
C/C(=N\NC(=O)c1ccc(CN2CCc3ccccc3C2)cc1)c1ccccc1O	?	-17.2%	-96.3*	6.0%	5.62µM*	22.4µM*
CC(C(=O)N1CCc2ccccc21)N1CCN(c2cccc(C(F)(F)F)c2)CC1 (stereo not given)	?	-30.0%	-26.0	-4.6%	0.7%	-27.5%
SMILES	Vaccinia mCherry	Vaccinia Venus	HCMV antiviral	FBPA Giardia inh	HCV inhibitor	FMDV antiviral
CCN(C#N)c1nc(N(C)C)nc(N(C)C)n1	/	/	-11.7	2.3%	10µM*	-0.3%
CCC(=O)Nc1ccc(S(=O)(=O)N2CCc3ccccc32)cc1	/	/	-22.7	-3.3%	-15.0%	?
CCN(CC)S(=O)(=O)c1ccc(N2CCOCC2)c(NC(=O)c2cccc3ccccc23)c1	-15.0%	-15.2%	-22.9	-0.3%	2.7%	0.0%
CN(CCc1ccccc1)C(=O)c1ccc(NC(=O)Cc2ccc([N+](=O)[O-])cc2)cc1	?	?	19.6	/	?	-27.6%
Cc1ccc2ccc(C(Nc3ccccc3)c3ccc(F)cc3)c(O)c2n1 (stereo not given)	?	12.0%	-60.7*	/	/	29.0%
O=C(CSc1nc(Cc2ccccc2)nc2ccccc12)Nc1ccc2c(c1)OCCO2	-21.1%	-29.0%	?	8.5%	-2.0%	-8.8%
O=C(NCCCN1CCOCC1)/C(=C/c1ccc(-c2cccc([N+](=O)[O-])c2)o1)NC(=O)c1ccccc1	-2.1%	-11.1%	18.2	/	/	-25.9%
O=C(Nc1ccc(Oc2ccccc2)cc1)c1csc(COCCO)n1	i	-11.5%	-80.6*	/	/	0.0%
N=c1c2c(n(Cc3cccc(Cl)c3)c3c1CCC3)CCCC2	-21.4%	?	-94.5*	1.3%	25.1µM*	/
Cn1c(CCN2CCN(c3ccccn3)CC2)nc2cc(NC(=O)COc3ccccc3)ccc21	/	/	?	6.6%	3.98µM*	?
Cc1c(Cl)cccc1NC(=O)c1ccc2nc(C(C)C)oc2c1	i	3.7%	17.4	/	/	?
O=c1[nH]c(=S)[nH]c(O)c1/C=C1/C=c2ccccc2=N1	i	-16.3%	71.5	-16.2%	?	25.1µM*
Cc1cccc2cc(CN(Cc3cccs3)C3(c4nnnn4C4CCCC4)CCCC3)c(=O)[nH]c12	/	-9.0%	-69.8*	0.3%	15.2%	-21.6%
CCCN1CCC(=NNc2ccc(S(=O)(=O)N3CCOCC3)cc2[N+](=O)[O-])CC1	?	-25.8%	-73.1*	2.4%	?	-6.6%
CCOc1cc(/C=C(\C#N)C(N)=O)cc(CSc2ccccc2)c1O	/	/	/	-6.4%	/	/
N#CC1(NC(=O)COC(=O)c2cc([N+](=O)[O-])ccc2N2CCOCC2)CCCCC1	i	-17.3%	-13.8	/	-28.9%	3.1%
CC(Sc1ccccc1)C(=O)NN=C1CCCCCC1 (stereo not given)	i	-3.6%	-9.1	3.1%	20.3%	12.9%
O=C(Cc1cccc(F)c1)Nc1ccc2c(c1)CCC2	-9.1%	-12.0%	-98.2*	15.3%	-2.3%	38.5%
Nc1nc(CCl)nc(Nc2cccc3ccccc23)n1	/	/	-98.2*	-5.1%	0.562µM*	?
NC(=O)CC(NC(=O)Cc1cccc2ccccc12)c1ccc(NC2CCCCCCC2)c([N+](=O)[O-])c1 (stereo not given)	i	-7.2%	-62.5*	2.6%	19.6%	-8.8%
CC1(C)Cc2c(sc(NC(=O)c3ccc(C(=O)c4ccccc4)cc3)c2C(N)=O)C(C)(C)N1	?	?	-99.8*	/	?	-28.8%

High-throughput results from PubChem BioAssay.
